This is a sample that favours compounds with a hit; in the whole collection about 8.9% have one here.
SW480 rereplic = induces DNA re-replication in SW480 colon adenocarcinoma cells | SW480 DNA re-replication, Hoechst DNA content imaging, 48 h | Potency, µM (top dose mostly 46.1 µM), for inactives: at the highest dose re-replication activation, actives largely listed as activators | 1.8% of 340,000 active | AID 624297; also: potency is read from the fitted curve at half-maximal effect; % of control where 0% means no effect; nearly all actives have a fitted effect of over 55% in size
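Per well, 250 cells were exposed to pinned compound for 48 hr. Nuclear DNA was visualised with Hoechst (40 min, 37 C) and total object intensity recorded by fluorescence scanning.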
KB-3-1 tox = KB-3-1 parental cell cytotoxicity | KB-3-1 viability, CellTiter-Glo ATP luminescence, 72 h | AID 1347075 | 1.4% of 400,000 active | Potency, µM (doses to about 46.1 µM), actives largely listed as cytotoxic; also: potency is read from the fitted curve at half-maximal effect; % is scaled to controls: 0 for no effect and ±100 for the full control effect; nearly all actives have a fitted effect of over 60% in size
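Here the drug-naive KB-3-1 line serves as comparator for MDR sub-line selectivity; cells received compound titrations, 72 h at 37 °C, then CellTiter-Glo readout.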
D3 ag = agonists of human D3 dopamine receptor; P35462; D3R DiscoveRx beta-arrestin cells, luminescence, 90 min; max activation, %; 0.58% of 410,000 active; AID 652048; in the data active = max activation above about 30%; also: 0% is about no effect
Target sequence (P35462 whole entry, looked up): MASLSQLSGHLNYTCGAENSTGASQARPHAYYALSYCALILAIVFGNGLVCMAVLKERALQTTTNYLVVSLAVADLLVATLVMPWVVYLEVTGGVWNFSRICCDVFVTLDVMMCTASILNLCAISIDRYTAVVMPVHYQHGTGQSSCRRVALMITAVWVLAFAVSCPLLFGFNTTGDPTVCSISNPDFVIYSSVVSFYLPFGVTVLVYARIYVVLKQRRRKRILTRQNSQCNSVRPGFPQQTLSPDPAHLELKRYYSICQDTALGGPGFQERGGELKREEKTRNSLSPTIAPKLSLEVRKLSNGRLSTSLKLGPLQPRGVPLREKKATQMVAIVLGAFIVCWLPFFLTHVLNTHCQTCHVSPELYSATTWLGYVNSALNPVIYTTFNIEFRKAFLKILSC
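Cells at 1500/well, incubated overnight, then treated with pinned compounds (dopamine as control) for 90 min at 37 degrees C. DiscoveRx reagent added for 30 - 60 minutes at room temperature; luminescence read.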
DRD3 antagonist = antagonists of human D3 dopamine receptor; max response, negative = inhibition, %; P35462; D3R cells, DiscoveRx beta-arrestin luminescence, antagonist mode; stronger effect = lower value; 2.5% of 360,000 active; in the data active = max response below about -50%; inconclusive = no clear call, values can overlap the other calls; also: % is scaled to controls: 0 for no effect and ±100 for the full control effect
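Cells expressing the human receptor were seeded at 1500 cells/well, incubated overnight at 37 degrees C in 5% CO2, then exposed to library compounds with dopamine controls for 90 minutes at 37 degrees C before luminescent detection.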
KB-V1 MDR tox = kills drug-selected multidrug resistant KB-V1 cells; AID 1347076; Potency, µM (highest dose often 46.1 µM), most hits filed as cytotoxic; 3.4% of 400,000 active; KB-V1 MDR cells viability, CellTiter-Glo, 72 h; also: potency is read from the fitted curve at half-maximal effect; % is scaled to controls: 0 for no effect and ±100 for the full control effect; nearly all actives have a fitted effect of over 60% in size
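Readout: CellTiter-Glo luminescence, 10 min after addition. Cells: KB-V1 MDR subline, 72 h at 37 degrees C with compound. Analysis: corrected, normalized data fitted to concentration-effect curves.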
MCF10A rereplic = induces DNA re-replication in MCF 10a normal breast cells. Potency, µM (titrated, usually from 46.1 µM), inactives show at the top dose activity, positive = re-replication, actives largely listed as activators. AID 624296. 2.9% of 350,000 active. MCF 10A DNA re-replication, Hoechst nuclear intensity, 48 h; also: potency is read from the fitted curve at half-maximal effect; % of control where 0% means no effect; nearly all actives have a fitted effect of over 50% in size
* = called active by the depositor; i = inactive; u = inconclusive; x = not tested or not shown; [ ] = remark or other dose. Unless noted, calls follow the shape of the dose curve; as a rule, active = well fitted curve in the direction sought with a large enough effect; inconclusive = small, poorly fitted or top-dose-only effect, or another doubt; inactive = no such curve, though single readings can be large; an effect the other way counts as inactive or inconclusive.

SMILES	SW480 rereplic	KB-3-1 tox	D3 ag	DRD3 antagonist	KB-V1 MDR tox	MCF10A rereplic
Cc1sc(NC(=O)/C=C/c2ccco2)c(C(=O)OC(C)C)c1C	-4.5%	i	31.8*	5.3	i	0.8%
Cc1oc2ccc(O)c(CN3CCN(C)CC3)c2c1C(=O)Nc1ccccc1	x	i	14.4	x	i	x
CC(C)COc1ccc(C(=O)CCN2CCCCC2)cc1	u	14.6µM*	-18.1	-16.2	i	11.6µM*
Cc1nc(CSc2nc3[nH]ncc3c(=O)n2-c2ccccc2)cs1	-1.1%	i	4.5	15.9	i	-1.3%
CCNC(=O)c1ccc(C)c(-n2c(C)nc3cccnc32)c1	x	i	3.4	x	i	x
O=C(NNC(=O)c1ccccc1OCc1ccc(F)cc1)c1ccccc1O	3.26µM*	x	9.1	15.7	x	-3.3%
c1ccc2sc(NC3=NCN(C4CCCCC4)CN3)nc2c1	-2.4%	i	7.7	35.9	i	-15.3%
COc1ccc(OC)c(/C=C/C(=O)N2CCN(S(=O)(=O)c3cc(C)ccc3C)CC2)c1	93.0%	i	3.9	17.8	i	u
COc1ccc(C)cc1NC(=O)CCN1CCN(C/C=C/c2ccccc2)CC1	12.0%	i	-15.1	-52.4*	i	26.3%
S=C(NCCc1ccccn1)Nc1cccc(Cl)c1	5.9%	i	0.6	u	20.6µM*	19.3%
Cc1ccc(C)c(S(=O)(=O)N2CCN(C(=O)c3sccc3C)CC2)c1	-2.4%	i	-3.7	-7.0	9.2µM*	4.7%
Cc1cccc(-c2nc3cc(NC(=O)COc4ccccc4F)ccc3o2)c1	x	i	25.2	x	i	x
COc1ccc(-c2cc([N+](=O)[O-])ccc2OCC(=O)N(C)CC(=O)Nc2ccc(C)cc2)cc1	-4.1%	u	-8.2	u	u	2.9%
Cc1ccc(Cn2c(CCNC(=O)C(C)C)nc3ccccc32)cc1	x	i	-1.7	x	i	x
CCc1ccc(NC(=O)C(=O)c2ccccc2NC(C)=O)cc1	11.9%	i	-9.2	-15.5	23.1µM*	u
Brc1ccc(C2C=Cc3ccccc32)cc1 (stereo not drawn)	x	u	x	x	i	x
COc1ccc(-c2nc(N)ncc2-c2ccccc2)c(O)c1	-1.2%	i	-9.1	-19.2	u	1.5%
Cc1ccc(NS(=O)(=O)c2cccc(C(=O)N3CCCCCCC3)c2)cc1	-14.9%	i	-5.1	-1.4	u	29.0%
C/C(=N\NC(=O)c1cc(-c2cccs2)nc2ccccc12)c1ccccn1	1.64µM*	u	-8.4	-13.4	i	u
CC(C)CC(=O)NC(NC(=S)Nc1sc2c(c1C#N)CCCC2)C(Cl)(Cl)Cl (stereo not drawn)	1.5%	u	-4.9	-83.2*	i	16.4µM*
COc1ccc(-c2ccc3c(c2)O[C@H](CN(C)C(=O)Nc2ccccc2F)[C@@H](C)CN([C@H](C)CO)S3(=O)=O)cc1	x	u	-8.1	-7.0	11.6µM*	x
CCCCOC(=O)Nc1ccc(S(=O)(=O)Nc2ccc([N+](=O)[O-])cc2)cc1	u	i	-10.5	-5.7	20.6µM*	15.3%
Cc1cc(C)c(C)c(C(=O)CSc2nnc(-c3ccc4[nH]c(C)c(C)c4c3)o2)c1C	u	i	11.8	22.3	u	13µM*
COc1ccc(-c2cc(C(=O)Nc3nc4c(C)cccc4s3)c3ccccc3n2)cc1OC	28.2%	i	32.7*	26.4	i	u
Cc1[nH][nH]c(=O)c1C(c1c(C)[nH][nH]c1=O)c1cn(Cc2ccc(F)cc2)c2ccccc12	9.2µM*	u	-23.7	u	u	u
SMILES	SW480 rereplic	KB-3-1 tox	D3 ag	DRD3 antagonist	KB-V1 MDR tox	MCF10A rereplic
COc1ccc(C2=NOC(Cn3nc(-c4ccccc4)cc3C(=O)NCc3cccc(Br)c3)C2)cc1 (stereo not drawn)	17.2%	i	34.3*	33.0	u	25.8%
Cc1ccc2ncc3c(-c4ccc(F)cc4)nn(-c4cccc(F)c4)c3c2c1	x	i	-3.7	x	i	x
COCCCn1c(SCC(=O)N2CCOCC2)nc2ccccc2c1=O	-47.6%	i	17.1	8.3	i	4.5%
Cc1ccc(-c2cc(C(=O)Nc3ccc(SC(F)F)cc3)no2)cc1F	x	i	7.3	x	u	x
CC1(C)CC(=O)C(C=NCCN2CCOCC2)=C(O)C1	6.51µM*	i	-15.8	-14.9	i	-4.8%
Cc1ccc(NC(=O)CN(C)C(=O)COc2cc(F)ccc2[N+](=O)[O-])cc1	0.9%	i	-17.0	-53.1*	i	-49.2%
c1ccc(NC2=NCCN2CCCC2CCCCC2)cc1	0.259µM*	i	-67.1	u	i	8.7%
NS(=O)(=O)c1ccc(NC(=S)NC(=O)c2cccs2)cc1	-3.6%	i	-10.0	-27.6	i	-5.1%
Cc1c(CCO)sc[n+]1CC(=O)c1ccccc1	x	i	x	x	i	x
COC(=O)c1ccc(OCC(O)CN2CCc3cc(OC)c(OC)cc3C2c2ccccc2)cc1 (stereo not drawn)	24.7%	i	4.5	6.5	i	20.6µM*
CCc1ccc2nc(-c3cccc(C)c3)nc(SCC(=O)NCC3CCCO3)c2c1 (stereo not drawn)	-4.5%	i	-9.6	10.7	2.59µM*	-3.7%
Cc1cccc(C(=O)N[C@H](C(=O)Nc2ncc(C)s2)C(C)C)c1	u	u	-8.1	-1.8	16.4µM*	24.8%
O=C(NCCC1=CCCCC1)C(=O)NCC(c1ccco1)N1CCN(c2ccccc2F)CC1 (stereo not drawn)	-45.8%	i	10.8	-0.4	4.11µM*	0.3%
OC(c1ccccc1)(c1ccccc1)c1nccc2ccccc12	2.2%	u	-3.1	-18.8	18.4µM*	9.6%
Fc1ccc(CN2CCCN(C(=S)Nc3ccc(F)cc3)CC2)cc1	-16.8%	i	-14.1	-58.8*	i	u
Cc1ccc(NC(=O)CSc2nc3ccccc3c(=O)n2CCC(=O)NC2CCCCC2)cc1C	x	i	-12.7	x	i	x
CC(C)(C)OC(=O)N[C@@H](Cc1ccccc1)c1nnc(SCC(N)=O)o1	-0.2%	i	-3.6	4.9	i	0.5%
O=C(COC(=O)/C=C/c1cccc(C(F)(F)F)c1)NCc1ccco1	-89.7%	i	2.1	-0.6	i	1.1%
Cc1ccc(C(=O)NC(=S)Nc2cccc(NC(=O)c3ccccc3Cl)c2)cc1[N+](=O)[O-]	-8.5%	i	-15.5	u	i	-5.4%
O=C(Cc1ccccc1)Nc1cc2c(cc1Cl)OCCCO2	0.0%	i	-6.0	24.0	i	7.5%
CN1CCN(S(=O)C23CC4CC(CC(C4)C2)C3)CC1 (stereo not drawn)	-7.6%	i	-15.7	-88.5*	i	-2.5%

Source: PubChem BioAssay
